Beta apoptosis = beta cell apoptosis inhibition. protection from apoptosis, % (no concentration beside the values). INS-1E cytokine-induced death, ATP luminescence, 48 h; percent of positive-control rescue, neutral wells zero. hit rate 0.8% among 300,000;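 active means Every replicate reaches about 75%, or at least half do and their mean reaches it too, limit read from the data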;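 further: higher means more ATP so stronger rescue from cytokine killing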
Calb FLC = affects C. albicans growth with fluconazole | C. albicans CaCi-2 (fluconazole-resistant clinical isolate) + fluconazole, Alamar Blue growth, 48 h | growth inhibition, % (no concentration beside the values) | hit rate 0.57% among 300,000;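 active means growth inhibition above about 58% in most replicates, limit read from the data, passing the limit was not always enough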;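 further: all wells also contain fluconazole at 8 µg/ml as a sub-toxic cotreatment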
CSC inhib = blocks cancer stem cells | cancer stem cell-like cells viability, luminescence | inhibition, % at 7.5 µM | hit rate 1.1% among 300,000 | AID 2717; in the data active means inhibition above about 75%; tested in HMLE shEcad cells
PfHsp90 set2 = growth inhibition of yeast expressing Plasmodium Hsp90. S. cerevisiae expressing PfHsp90, BacTiter-Glo ATP, 48 h; yeast lacking PDR1 and PDR3 efflux regulators. inhibition, % at 9.4 µM. hit rate 0.32% among 310,000. AID 504621;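 active means every replicate shows inhibition above about 80%, whatever the replicate mean, limit read from the data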
Shn3 inh set2 = inhibitors of Schnurri-3 3'UTR reporter in osteoblasts. Clone20 osteoblast Shn3 3'UTR firefly luciferase, 24 h. inhibition, % at 12.5 µM. hit rate 0.52% among 360,000. AID 588674;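 active means mean inhibition of at least 75% with every replicate also reaching 75%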
Large screens that a line does not name were inactive. This is a sample that favours compounds with a hit; in the whole collection about 2.2% have one here.

COc1cc(NC(=O)C2CCC(CNS(=O)(=O)c3csc(C(N)=O)c3)CC2)cc(OC)c1 (configuration not stated)	none
COc1cc(-c2csc(N3CCOCC3)n2)cc(OC)c1OC	none
Cc1n[nH]c(=O)c2c(NC(=O)CSc3nncs3)oc(C)c12	none (no result: Beta apoptosis)
O=C(N/N=C/c1cc(Br)ccc1O)C(=O)Nc1ccccc1OC(F)(F)C(F)F	Beta apoptosis 83.5, CSC inhib 96.4, Shn3 inh set2 85.4
O=C(CSc1nc(=O)n2ccccc2n1)NCc1ccccc1	none (no result: PfHsp90 set2)
COc1cc(C(=O)OCC(=O)Nc2ccc(N3CCOCC3)cc2)ccc1OCC(C)C	none
COc1cccc(Cn2c(NCC(C)C)nc3c2c(=O)n(C)c(=O)n3C)c1	none (no result: CSC inhib, PfHsp90 set2)
O=C(/C=C/c1ccc(O)cc1)c1ccc(NC2=C(N3CCCCC3)C(=O)c3ccccc3C2=O)cc1	CSC inhib 90
CCOc1ccc(CCNC(=O)C2CCCN(S(=O)(=O)N3CCCCC3)C2)cc1OCC (configuration not stated)	none (no result: Beta apoptosis, Calb FLC, CSC inhib, PfHsp90 set2)
COc1ccc(CC2=CC(=O)c3ccccc3C2=O)cc1	Shn3 inh set2 89 (no result: Beta apoptosis)
CCCCCC(=O)NNC(=S)NC(=O)c1cccc([N+](=O)[O-])c1	Calb FLC 85
Cc1nnsc1C(=O)NC1CCCc2c1cnn2-c1ccc(C(C)(C)C)cc1 (configuration not stated)	Beta apoptosis 75
CC(C)CN1CCN(C(=O)COC(=O)c2ccc(S(C)(=O)=O)c([N+](=O)[O-])c2)CC1	none (no result: Beta apoptosis, Calb FLC, CSC inhib, PfHsp90 set2)
COc1cc(OC)cc(C(=O)NNC(=O)Cc2ccc(OC)c(S(=O)(=O)N3CCOCC3)c2)c1	Calb FLC 109.5
O=S(=O)(/C=C/C=C/S(=O)(=O)c1ccccc1)c1ccccc1	Shn3 inh set2 98.0 (no result: Beta apoptosis, Calb FLC, CSC inhib)
CC(C)c1ccccc1-n1c(SCc2cc(=O)oc3ccc4ccccc4c23)nnc1-c1cccnc1	CSC inhib 75.8
COc1cccc(/C=N/Nc2ncnc(Cl)c2N)c1O	Beta apoptosis 127, CSC inhib 157
CCn1c(C(=O)O)c(S(=O)(=O)c2ccc(Cl)cc2)c2ccccc21	none
CC[N+]1(CC(O)COC2CC(C)CC(C)(C)C2)CCOCC1 (configuration not stated)	none
CNC(=O)c1ccc2cc(OC)c(OC)cc2c1	none (no result: Beta apoptosis, Calb FLC, CSC inhib, PfHsp90 set2)
O=C1C(Nc2cccc(O)c2)=C(N2CCCCC2)C(=O)c2ccccc21	none (no result: Beta apoptosis, CSC inhib)
COc1ccc(-c2csc(NC(=S)NC(=O)/C=C/c3ccco3)n2)cc1Br	CSC inhib 79
CC(C)CC(=O)NC(NC(=S)Nc1sc2c(c1C#N)CCCC2)C(Cl)(Cl)Cl (configuration not stated)	Calb FLC inconclusive, CSC inhib 79.6 (no result: PfHsp90 set2)
CN(C(=O)c1cccc(NC(=O)Cc2ccc(NC(=O)C3CCCN(C(=O)C4CCC4)C3)cc2)c1)C1CCCCC1 (configuration not stated)	none (no result: Beta apoptosis, Calb FLC, CSC inhib)
COc1ccccc1C(=O)NNC(=S)NC(=O)c1cc(OC)c(OC)c(OC)c1	Calb FLC 105
NC(=S)NNc1ccnc2cc(Cl)ccc12	none
O=C(CCCN1C(=O)c2cccc3cccc(c23)C1=O)N1CCN(c2ncccn2)CC1	none (no result: Calb FLC)
Cc1ccc(C(=O)OC(C)C(=O)c2cc(C)c(C)cc2C)o1 (configuration not stated)	none
N/N=C(/Cc1nc2ccccc2[nH]1)c1ccc([N+](=O)[O-])cc1	none
CCn1c(NCc2ccccc2NS(=O)(=O)c2ccc(C)cc2)nc2ccccc21	none
COc1ccc(C(NC(C)=O)c2ccc3cccnc3c2O)c(OC)c1 (configuration not stated)	Beta apoptosis 109, Shn3 inh set2 90 (no result: PfHsp90 set2)
Cc1ccc2nc(-c3cccc(SC4CCCCC4)c3)c(NCc3ccccc3)n2c1	none (no result: Beta apoptosis, Calb FLC, CSC inhib)
O=C1c2cc(Br)ccc2N(Cc2ccc(Br)cc2)S(=O)(=O)C1c1cc(Cl)c(Cl)cc1[N+](=O)[O-] (configuration not stated)	CSC inhib 108 (no result: Calb FLC)
CC(=O)c1cccc(NC(=O)NC(C)c2ccc3c(c2)OCO3)c1 (configuration not stated)	none
CCCCNc1c(-c2cccc(SC3CCCCC3)c2)nc2ccc(Cl)cn12	none (no result: Beta apoptosis)
CCCCCC(=O)NNC(=S)NC(=O)c1ccccc1[N+](=O)[O-]	none (no result: PfHsp90 set2)
CCNC(=S)NNC(=O)c1cc(-c2ccccc2C)nc2ccccc12	Calb FLC 99
O=S(=O)(NC(=NCCc1ccc(Cl)cc1)c1ccccc1Cl)c1cccs1	none (no result: Beta apoptosis)
O=[N+]([O-])c1ccccc1/C=C/C=N/Nc1nc(N2CCCCC2)nc(N2CCCCC2)n1	none
O=C(Nc1nc(-c2ccccn2)cs1)c1cccc(S(=O)(=O)N2CCOCC2)c1	Shn3 inh set2 88 (no result: Calb FLC)
O=C(NC(=S)Nc1ccc(N2CCCCC2)c(Cl)c1)c1cccs1	CSC inhib 81
COc1cccc(/C=N/Nc2cc(-n3nc(C)cc3-c3ccccc3)ncn2)c1O	Calb FLC 82, Shn3 inh set2 90 (no result: Beta apoptosis, CSC inhib)
COc1ccc2c(c1)c1ncn(CCN3CCCC3)c(=O)c1n2C	none
Cn1c2ccccc2c2ccc3c(c21)C(=O)C=CC3=O	PfHsp90 set2 124.4, Shn3 inh set2 94.4 (no result: Beta apoptosis, Calb FLC, CSC inhib)
CC(C)CC(=O)/C(=C\c1ccc(Cl)cc1Cl)n1cncn1	PfHsp90 set2 129 (no result: Beta apoptosis, CSC inhib)
COc1cc(NC(=O)[C@@H](NC(=O)N2CCn3c2nc2ccccc23)C(C)C)cc(OC)c1	none
Cc1ccc(C(C)C)c(OCc2ccc(C(=O)N/N=C/c3cccc(O)c3O)cc2)c1	Beta apoptosis 90.5, Calb FLC 87.3, CSC inhib 111.4, PfHsp90 set2 121.9, Shn3 inh set2 93.6
OCCN1CCN(Cc2cc(Cl)c3cccnc3c2O)CC1	Calb FLC 103
CCc1c(C)nc2ncnn2c1NCCc1ccc(OC)c(OC)c1	none (no result: CSC inhib)
COc1cc(OC)c2c(-c3ccccc3)cc(=O)oc2c1C(CCN1CCCCC1)c1ccc(N(C)C)cc1 (configuration not stated)	none
O=C1C(Nc2ccccc2)=C(N2CCCCC2)C(=O)c2ccccc21	Beta apoptosis 83
COc1ccccc1CCc1nnc(CCC(=O)NC(C)Cc2cccs2)o1 (configuration not stated)	none
C#CCOC(=O)CCCC(=O)NCCCCCCCC	Calb FLC 109.2
O=S(=O)(Cc1ccccc1Cl)NCCc1ccc(F)cc1	none
O=C(Nc1ccc(OCC(=O)N2CCC(Cc3ccccc3)CC2)cc1)c1ccco1	Beta apoptosis 98
COc1ccc(NC(=O)Cc2ccsc2)cc1S(=O)(=O)N1CCOCC1	none (no result: Calb FLC, CSC inhib)
O=C(COC(=O)c1ccc(F)c([N+](=O)[O-])c1)NC(=O)NCc1ccccc1	none (no result: Calb FLC)
O=C(NNc1ccc(Cl)cc1)C1CCC1	Calb FLC 85
CN(C)CCNc1nc2sc3c(c2c(=O)n1-c1ccccc1)CCCCC3	CSC inhib 75 (no result: Shn3 inh set2)
FC(F)(F)COc1nc(OCC(F)(F)F)nc(N2CCN(c3ccccc3)CC2)n1	Calb FLC 88.5
CC(=O)Nc1ccc(SCC(=O)c2cc(C)n(-c3ccccc3)c2C)cc1	CSC inhib 84
Cc1ccc(C(=O)NC(=C(Cl)Cl)S(=O)(=O)c2ccc(C)cc2)cc1	CSC inhib 95.6
Cc1cccc(NC(=O)NC2CCCCCCC2)c1	Calb FLC 124
Cc1cc(C(=O)N/N=C/c2cc(N=Nc3ccccc3)ccc2O)n[nH]1	Beta apoptosis 83.3, CSC inhib 108.7, Shn3 inh set2 86.7
NS(=O)(=O)c1cccc(NS(=O)(=O)c2ccc(/C=C/C(=O)O)cc2)c1	none

Screening data as filed in PubChem.
